Compounds without any hit were thinned out: in the full panel of roughly 83,000, 20% have a hit.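 In brief: 96-well plates, 48 h treatment, single concentration, percent growth endpoint.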 A number with no mark means an inactive call. Active and inactive are the calls of the source. Rule for the calls: active = growth percent below 10; inactive = the rest.

Here are results for eight molecules from PubChem BioAssay (NCI).

Assay in all cases: NCI-60 one-dose screen, 48 h (100 = growth as untreated, 0 = no growth, -100 = all killed)
Holding throughout (conditions): 10 µM unless noted

Assay [1] concerns NCI-H23 lung.
Assay [2] has as its system NCI-H226 lung.
Assay [3] concerns NCI-H322M lung.
Assay [4] concerns HOP-62 NSCLC.
The subject of assay [5] is NCI-H460 lung.
In assay [6] the test system is HOP-92 NSCLC.
The test system of assay [7] is NCI-H522 lung.
In assay [8] the test system is A549/ATCC NSCLC.
Assay [9] relates to 786-0 renal.
The subject of assay [10] is COLO 205 colon.
For assay [11], the system named is DU-145 prostate.
Assay [12] relates to K-562 leukemia.
Assay [13] deals with MALME-3M melanoma.
In assay [14] the test system is MDA-MB-231 breast.
Assay [15] relates to RXF 393 renal.
The test system of assay [16] is SF-268 CNS.
For assay [17], the system named is SF-295 CNS.
In assay [18] the test system is SF-539 CNS.
Assay [19] concerns UACC-257 melanoma.
Assay [20] relates to M14 melanoma.

On to `O=C(/C=C\c1ccc(O)c(O)c1)c1ccccc1O`, for which the growth in assay [1] is 86.5%; in [2] it was 71.4%; in assay [3] it was 79.7%; in [4], 98.7%; in assay [5], 61.5%; in assay [6], 55.6%. Besides, the growth was -61.3% (active) in [7]; 55.7% in [8]; 100% in assay [9]; 80.6% in assay [10]; 94.4% in assay [11]; 73.4% in assay [12]. Moreover, the growth was 97.4% in assay [13]; 69.3% in assay [14]; 42.8% in assay [15]; 69.5% in [16]; 99.7% in assay [17]; 59.3% in assay [18]. The values for the growth in assay [19] and in assay [20] were 86.1% and 93.5%, respectively.

For the molecule `Cn1ccnc1C(=O)/C=C/c1ccc(C(=O)Nc2ccccc2F)cc1`, the growth was 27.4% in assay [1]; 50.7% in assay [2]; 14.6% in assay [3]; 3.72% (active) in assay [4]; -0.603% (active) in assay [5]; 16.2% in [6]. The growth was 39.7% in [7]; 17.1% in assay [8]; 18.5% in [9]; 32.7% in assay [10]; 20.7% in assay [11]; 12.6% in [12]. The growth in assay [13] is 54.7%; in assay [14], -2.25% (active); in assay [15], 16.4%; in assay [16], 24.7%; in assay [17], 6.25% (active); in assay [18], -8.53% (active). Also, the growth in assay [19] is 66.7%; in [20] it was 8.56% (active).

Consider `O=C(O)/C=C\C(=O)Nc1ccc2c(c1)Cc1cc(F)ccc1-2`, for which the growth is 95.9% in [1]; 98.3% in assay [2]; 99.7% in assay [3]; 87.9% in [4]; 110% in assay [5]; 97.5% in assay [6]. Further, the growth in [7] is 90.9%; in assay [8], 106%; in [9], 99.7%; in [10], 105%; in [11], 111%; in assay [12], 104%. The growth was 98.9% in [13]; 112% in assay [14]; 114% in assay [15]; 96% in [16]; 96.4% in assay [17]; 94.9% in [18]. Further, the growth was 115% in [19] and 96.4% in [20].

`COc1ccc(CNc2ccc3nc(CCC4CCCCC4)[nH]c3c2)cc1`: the growth in assay [1] was 77.5%; in assay [2] it was 73.8%; in assay [3], 91.2%; in assay [4], 75.8%; in [5] it was 88.6%; in assay [6], 38.3%. For the same molecule, the growth is 67.1% in assay [7]; 80.2% in [8]; 62.7% in [9]; -23.9% (active) in assay [10]; 83.4% in assay [11]; 19.6% in [12]. For the same molecule, the growth is 59.4% in assay [13]; 79.7% in [14]; 74.2% in [15]; 71.4% in assay [16]; 91% in assay [17]; 76.4% in assay [18]. The growth in assay [19] was 75.3%; in [20], 75.7%.

Take `O=c1ccc2nc(-c3ccccc3)nn(-c3ccccn3)c-2c1`: the growth in assay [1] is 90.8%; in assay [2] it was 91.9%; in [3], 102%; in [4] it was 95.9%; in [5], 106%; in [6] it was 55.8%. Also, the growth is -59.7% (active) in assay [7]; 103% in [8]; 63.5% in assay [9]; -68.8% (active) in assay [10]; 105% in [11]; -24.3% (active) in assay [12]. In addition, the growth was 50.1% in assay [13]; 91.1% in assay [14]; 26.8% in [15]; 96.6% in assay [16]; 103% in assay [17]; 99.5% in assay [18]. Besides, the values for the growth in assay [19] and in assay [20] were 72.3% and 105%, respectively.

Regarding `O=C(OCC(O)(CO)C(=O)NC12CC3CC(CC(C3)C1)C2)c1ccc(Cl)cc1` (stereo not given), the growth is 97.6% in assay [1]; 89.1% in assay [2]; 103% in assay [3]; 103% in [4]; 105% in assay [5]; 101% in [6]. For the same molecule, the growth in assay [7] is 88.2%; in assay [8], 91.4%; in assay [9], 99.4%; in assay [10] it was 102%; in assay [11] it was 108%; in assay [12], 91.4%. Besides, the growth is 103% in assay [13]; 101% in assay [14]; 101% in assay [15]; 99.7% in assay [16]; 93.1% in assay [17]; 107% in [18]. For the same molecule, the results for the growth in assay [19] and in [20] were 99.2% and 98.7%, respectively.

In the case of `Cc1cccc(CN(Nc2ccccc2)c2ccccc2)n1`, the growth in assay [1] was 104%; in assay [2], 103%; in assay [3], 96.7%; in assay [4], 99.8%; in [5], 101%; in assay [6], 65%. Besides, the growth in assay [7] was 103%; in assay [8] it was 93.1%; in assay [9], 107%; in assay [10], 111%; in assay [11], 107%; in assay [12] it was 87.5%. For the same molecule, the growth in [13] is 89.8%; in [14] it was 118%; in [15] it was 96.3%; in assay [16], 101%; in assay [17] it was 118%; in [18], 96.6%. The growth in [19] was 98.7%; in assay [20], 105%.

Consider `O=[N+]([O-])c1ccc(N/N=C\c2cc(Cl)ccc2O)nc1`, for which the growth in [1] is 32.7%; in assay [2] it was 100%; in assay [3], 30.4%; in [4], 45.6%; in assay [5], 12.8%; in [6], 59.7%. Besides, the growth in assay [7] is 31.3%; in assay [8], 50.4%; in assay [9], 34%; in assay [10] it was 50.1%; in [11], 39.4%; in assay [12], 17.8%. The growth was 25.6% in assay [13]; 48.8% in assay [14]; 50.2% in assay [15]; 33.3% in assay [16]; 29.9% in assay [17]; 29.8% in assay [18]. Moreover, the growth in assay [19] was 30.2%; in [20], 17.1%.
